Source: PubChem BioAssay
KCNQ2 pot = KCNQ2 (rat) channel potentiation; CHO-K1 KCNQ2, FluxOR thallium flux fluorescence; stronger effect = higher value; B-score at 10 µM; hit rate 0.54% among 310,000; AID 2239;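 active = fluorescence ratio B-score at least 3 SD of library B-scores, with initial fluorescence B-score within 3 of them, cut at about 5.3 in these data; same plate scores as AID 2156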;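 also: B-score of peak minus minimum over baseline fluorescence ratio after K+ and Tl+ stimulus; positive B-score means potentiation of KCNQ2 with more thallium influx and brighter signal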
Target sequence (O88943 whole entry, looked up): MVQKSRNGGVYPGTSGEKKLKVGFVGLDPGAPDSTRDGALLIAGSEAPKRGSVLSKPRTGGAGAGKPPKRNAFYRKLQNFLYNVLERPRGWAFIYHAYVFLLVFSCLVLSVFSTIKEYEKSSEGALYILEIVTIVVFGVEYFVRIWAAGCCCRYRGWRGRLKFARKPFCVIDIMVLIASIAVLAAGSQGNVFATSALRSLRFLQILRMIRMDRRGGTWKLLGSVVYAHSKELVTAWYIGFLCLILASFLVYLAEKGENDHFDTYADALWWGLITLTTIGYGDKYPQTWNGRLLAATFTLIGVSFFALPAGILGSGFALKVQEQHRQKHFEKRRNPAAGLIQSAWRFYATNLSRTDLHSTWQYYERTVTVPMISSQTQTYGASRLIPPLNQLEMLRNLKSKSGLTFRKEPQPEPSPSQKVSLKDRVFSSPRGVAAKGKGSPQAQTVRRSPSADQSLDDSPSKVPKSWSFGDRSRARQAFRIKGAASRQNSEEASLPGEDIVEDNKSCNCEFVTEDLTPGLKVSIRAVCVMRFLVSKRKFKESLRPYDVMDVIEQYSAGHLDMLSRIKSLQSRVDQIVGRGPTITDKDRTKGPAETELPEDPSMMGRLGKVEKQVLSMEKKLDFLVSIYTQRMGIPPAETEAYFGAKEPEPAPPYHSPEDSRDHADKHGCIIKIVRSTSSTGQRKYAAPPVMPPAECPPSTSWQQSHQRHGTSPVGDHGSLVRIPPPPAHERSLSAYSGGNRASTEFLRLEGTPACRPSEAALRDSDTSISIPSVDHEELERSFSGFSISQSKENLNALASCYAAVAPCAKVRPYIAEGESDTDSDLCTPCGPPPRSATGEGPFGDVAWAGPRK
KCNQ2 inh = blocks the rat KCNQ2 potassium channel; hit rate 1.1% among 310,000; B-score at 10 µM; AID 2156; CHO-K1 KCNQ2, FluxOR thallium flux, 20 min; stronger effect = lower value;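 active = fluorescence ratio B-score at most minus 3 library SDs, with starting brightness B-score within 2 library SDs, cut at about -5.5 in these data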
* marks the source's active call; other numbers are inactive results; i = inactive; nt = not tested or not shown. Hits are enriched below; roughly 1.6% of the tested compounds scored in any of these assays.

SMILES	KCNQ2 pot	KCNQ2 inh
CCCCn1c(O)c(C(C)=NC(Cc2c[nH]c3ccccc23)C(=O)OC)c(=O)[nH]c1=O (stereo not drawn)	nt	i
COc1cc2c(cc1/C=C/[N+](=O)[O-])OCO2	-7.82	-7.82*
CCOC(=O)C(O)(c1ccc(N=c2ccccn2C)cc1)C(F)(F)F (stereo not drawn)	0.34	i
CC(=O)N1N=C2C3CCN(CC3)C2C1c1ccc(Br)cc1 (stereo not drawn)	nt	i
O=P(Nc1ccccc1)(Nc1ccccc1)Oc1ccccc1	nt	i
COc1cccc(OP(=O)(Nc2ccccc2)Oc2cccc(OC)c2)c1	-7.07	-7.07*
COC(=O)C1=C(c2cccc(OC)c2OC)C[C@@H]2CC[C@H]1N2C(=O)NCc1ccccc1	nt	i
CCCc1c(C)nc(-c2ccc(C)cc2)nc1OC(=O)N(C)C	nt	i
Nc1ccccc1-[n+]1c(-c2ccccc2)cc(-c2ccccc2)cc1-c1ccccc1	-6.47	-6.47*
O=C(Nc1cccnc1)c1c(O)c2c(n(Cc3ccccc3)c1=O)CCCC2	-5.82	-5.82*
O=C(Cn1ncc2c3ccccc3n(Cc3ccc(F)cc3)c2c1=O)N1CCC2(CC1)OCCO2	19.4*	i
CCOC(=O)C1(c2ccccc2)CCN(CC(=O)Nc2ccc(C)cc2)CC1	nt	i
CN1C[C@@H]2C[C@@H](c3cccn3-c3ccccn3)N3CCC[C@@]23C1=O	0.72	i
CCc1c(C)nc(N)nc1N1N=C1SCC(=O)OC	9.62*	i
CN1C(=O)C(=Cc2sc(=O)n(-c3ccccc3)c2N(C)C)C(=O)N(C)C1=O	nt	i
CN1CC2([N+](=O)[O-])CC=C(Cl)C([N+](=O)[O-])(C1)C2 (stereo not drawn)	nt	i
CCN(c1ccc(C(O)(C(=O)OC)C(F)(F)F)cc1)S(=O)(=O)c1ccc(C)cc1 (stereo not drawn)	nt	i
CCCCNC(=O)c1c(N)n(CCCOC)c2nc3ccccc3nc12	-8.49	-8.49*
FC(F)(F)c1cccc(C2NCc3ccccc3-n3cccc32)c1 (stereo not drawn)	nt	i
Cc1nc2ccccc2c(=O)n1-c1ccc(Br)cc1[N+](=O)[O-]	7.41*	i
COc1ccc(OC)c(NP(=O)(Oc2ccc(Cl)cc2)Oc2ccc(Cl)cc2)c1	-6.14	-6.14*
COC(=O)C1=C(c2cccc(OC)c2OC)C[C@@H]2CC[C@H]1N2C(=O)NCc1cccc2ccccc12	-6.83	-6.83*
COCCCn1c(N)c(C(=O)OCCOC)c2nc3ccccc3nc21	0.78	i
COc1ccc(CCNCc2ccccc2)cc1	1.26	i
COc1cc(/C=C/[N+](=O)[O-])ccc1OC(=O)c1cccnc1	nt	i
SMILES	KCNQ2 pot	KCNQ2 inh
CC(=O)Nc1ccccc1C(=O)OCc1ccc(C(=O)c2ccccc2)cc1	-6.48	-6.48*
O=C1C(Cc2cnc[nH]2)NC(=S)N1c1ccccc1 (stereo not drawn)	0.01	i
C[n+]1c(-c2ccccc2)cc(CCCCc2cc(-c3ccccc3)[n+](C)c(-c3ccccc3)c2)cc1-c1ccccc1	nt	i
O=C(CCN1CCCCC1)Nc1ccc(Cl)cc1C(=O)c1ccccc1	-5.64	-5.64*
N#Cc1ccccc1Cn1cc(C(=O)c2cccs2)c2ccccc21	nt	i
O=P(NC(c1ccccc1)c1ccccc1)(Oc1ccccc1)Oc1ccccc1	-5.86	-5.86*
Cc1nn(Cc2ccccc2)c(Cl)c1C(=O)NC1CCCc2ccccc21 (stereo not drawn)	nt	i
Clc1ccc(COC(Cn2ccnc2)c2ccc(Cl)cc2Cl)cc1 (stereo not drawn)	-8.31	-8.31*
Clc1ccc(CSC(Cn2ccnc2)c2ccc(Cl)cc2Cl)cc1 (stereo not drawn)	nt	i
CCOP(=O)(OCC)C(O)c1ccc2c(c1)OCO2 (stereo not drawn)	0.55	i
Cc1ccc(S(=O)(=O)Cc2ccc(C(=O)N3CCC4(CC3)OCCO4)o2)cc1	0.15	i
COc1c(C)cc(C(=O)C2CCCN(Cc3ccccn3)C2)cc1C (stereo not drawn)	nt	i
O=C(O)c1ccc(-[n+]2c(-c3ccccc3)cc(-c3ccccc3)cc2-c2ccccc2)cc1	1.95	i
CCc1ccc(NC2=NCCCS2)cc1	nt	i
Cc1ccc2c(c1)N(C(C)C(=O)N1CCC3(CC1)OCCO3)C(=O)CO2 (stereo not drawn)	0.32	i
CSc1ccc(CN2CCN(Cc3ccccc3Cl)CC2)cc1	-6.59	-6.59*
COC(=O)[C@@H](N)CCCN=C(N)N[N+](=O)[O-]	-6.4	-6.4*
Cc1nc2ccccc2c(=O)n1-c1ccccc1[N+](=O)[O-]	1.1	i
O=C1NC(=O)C(=Cc2coc3ccc(O)cc3c2=O)C(=O)N1	-5.81	-5.81*
Cc1cc(O)c2c(c1)OC(C)(C)C1=C2CC(C)CC1 (stereo not drawn)	-7.33	-7.33*
O=C(COc1ccc(Br)cc1)N1CCN(Cc2c[nH]c3ccccc23)CC1	-5.82	-5.82*
CCCN1CCc2cccc3c2[C@H]1Cc1ccc(O)c(O)c1-3	-6.03	-6.03*
CCC(=Nc1ccc2c(c1)CCC2)c1c(O)n(-c2ccc(OC)cc2)c(=O)[nH]c1=O	0.06	i
O=P(O)(Oc1ccccc1)OC(c1ccccc1)C(F)(F)F (stereo not drawn)	0.26	i
COc1cc2c(cc1O)CC1c3c(cc(O)c(OC)c3-2)CCN1C (stereo not drawn)	nt	i
SMILES	KCNQ2 pot	KCNQ2 inh
Cc1ccc(OCC(=O)N2CCN(C3CCC(c4ccccc4)CC3)CC2)cc1 (stereo not drawn)	-6.25	-6.25*
OC1(c2ccccc2F)CC2CCC(C1)N2CCN1CCOCC1 (stereo not drawn)	1.45	i
CCOC(=O)C(O)(c1ccc(N(CC)C(=O)COc2ccccc2)cc1)C(F)(F)F (stereo not drawn)	0.54	i
Cc1cccc(OP(N)(=O)Oc2cccc(C)c2C)c1C	2.31	i
O=C(COc1ccc(Br)cc1)N1CCN(C2CCCC2)CC1	nt	i
Cn1c(=O)c2c(nc(N/N=C/c3c(O)n(C4CCCCC4)c(=S)[nH]c3=O)n2C)n(C)c1=O	0.97	i
CCc1ccc(-c2nn(Cc3ccccc3)cc2C=O)cc1	nt	i
N=c1sccn1Cc1ccc(Cl)cc1Cl	1.67	i
Cc1cccc(C(=O)NC(Oc2ccccc2)C(Cl)(Cl)Cl)c1 (stereo not drawn)	-5.67	-5.67*
Cc1ccc(-c2cc(-c3ccc(C)cc3)[n+](-c3ccc(C(=O)O)cc3)c(-c3ccc(C)cc3)c2)cc1	0.83	i
O=C(NC12CC3CC(CC(C3)C1)C2)OC1CN2CCC1CC2 (stereo not drawn)	nt	i
Cc1c(CCN)ccc2c1[nH]c1ccccc12	nt	i
Cc1ccc(C2=CCNCC2)cc1	1.26	i
CN1c2ccc([N+](=O)[O-])cc2CC2(C(=O)NC(=O)N(c3ccc(Br)cc3)C2=O)C1c1ccccc1 (stereo not drawn)	0.51	i
NC(Cc1ccccc1)c1nc(-c2ccccc2)no1 (stereo not drawn)	nt	i
O=C(c1cccs1)c1cn(Cc2ccccc2Cl)c2ccccc12	-7.33	-7.33*
CC(=NCC1CCCO1)c1c(O)n(-c2ccccc2C)c(=O)[nH]c1=O (stereo not drawn)	nt	i
Cc1ccc(-c2cc(-c3ccccc3)cc(-c3ccccc3)[n+]2-c2ccc(C(=O)O)cc2)cc1	nt	i
COc1ccc(-c2nn(CCC#N)cc2C(=O)NCc2ccccc2)cc1OC	0.86	i
Clc1ccc(CO/N=C(\Cn2ccnc2)c2ccc(Cl)cc2Cl)c(Cl)c1	-6.05	-6.05*
Cc1cc(O)c2c3c(c(=O)oc2c1)CCC(C)C3 (stereo not drawn)	nt	i
CSc1ccc(CN2CCN(C(=O)Cc3ccccc3)CC2)cc1	0.4	i
CON(C)C(=O)Nc1ccc(Cl)cc1	nt	i
CCOC(=O)C1(c2ccccc2)CCN(CCC(C#N)(c2ccccc2)c2ccccc2)CC1	-6.85	-6.85*
